Results as given in PubChem BioAssay (Tox21).
Values joined by “and” are separate entries in the source; they are usually repeats but may differ in a detail not shown here. Equal entries are not always repeated. Records with an inconclusive call do not appear. Entries that show only a call come without a potency. Active and inactive are the calls of the source. Unless noted, calls come from the whole dose curve; as a rule, active = well fitted curve in the direction sought with a large enough effect in the repeat runs; inconclusive = weak or mixed curves; inactive = no such curve, though single readings can be large; an effect the other way counts as inactive or inconclusive.

Tests used:
[1] = qHTS assay to identify small molecule agonists of the RXR signaling pathway - cell viability counter screen (AID 1159529); note: nearly all actives have a fitted effect of over 50% in size; note: potency is the fitted concentration of half-maximal effect
How it was run: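 Cell viability is measured by CellTiter-Glo luminescence, 30 min at room temperature, in wells already read for beta-lactamase. Engineered HEK 293T cells (RXR-alpha-UAS-bla) are dosed 16 hr at 37 C. Tetraoctyl ammonium bromide serves as positive control.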

[2] = qHTS assay to identify small molecule antagonists of the retinoid acid receptor (RAR) signaling pathway - cell viability counter screen (AID 1159551); note: nearly all actives have a fitted effect of over 35% in size
How it was run: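 C3RL4 RARE-luciferase line; cpds + retinol 1 uM final, 6 h, 37 C/5% CO2; CellTiter-Glo ATP luminescence, 30 min RT.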

[3] = qHTS assay to identify small molecule antagonists of the estrogen related receptor (ERR) signaling pathway from Tox21 library - cell viability counter screen (AID 1224834); note: nearly all actives have a fitted effect of over 30% in size
How it was run: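 Multiplexed viability counter screen in ERR cells: 17.5 h compound exposure at 37 C, CellTiter-Fluor added, 30 min at 37 C/5% CO2, fluorescence read.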

[4] = target: Luciferin 4-monooxygenase (Photinus pyralis) (UniProt P08659); test: qHTS assay to identify small molecule inhibitors of firefly luciferase (AID 1224835); note: series mostly up to about 120 µM; nearly all actives have a fitted effect of over 25% in size
Sequence of Luciferin 4-monooxygenase (Photinus pyralis) (P08659 whole entry, looked up): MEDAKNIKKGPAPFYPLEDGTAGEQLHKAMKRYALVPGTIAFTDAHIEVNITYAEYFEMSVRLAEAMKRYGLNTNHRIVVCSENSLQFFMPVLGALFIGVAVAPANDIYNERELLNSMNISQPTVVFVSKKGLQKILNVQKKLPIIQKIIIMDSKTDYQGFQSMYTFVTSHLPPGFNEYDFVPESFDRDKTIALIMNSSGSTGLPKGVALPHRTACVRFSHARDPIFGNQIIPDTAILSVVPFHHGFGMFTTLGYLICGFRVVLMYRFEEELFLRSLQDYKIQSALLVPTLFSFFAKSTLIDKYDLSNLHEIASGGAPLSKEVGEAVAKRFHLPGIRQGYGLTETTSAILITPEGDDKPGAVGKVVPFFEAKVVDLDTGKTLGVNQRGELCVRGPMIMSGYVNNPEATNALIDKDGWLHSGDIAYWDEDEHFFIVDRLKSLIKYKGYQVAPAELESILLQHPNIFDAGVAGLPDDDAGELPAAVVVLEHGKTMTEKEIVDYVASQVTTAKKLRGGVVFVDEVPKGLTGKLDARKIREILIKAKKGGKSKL
How it was run: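 Biochemical qHTS: compounds run as interplate titrations against purified firefly enzyme, with D-luciferin and ATP each at its KM concentration. Light output recorded by CCD imaging.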

[5] = qHTS assay to identify small molecule antagonists of the constitutive androstane receptor (CAR) signaling pathway - cell viability counter screen (AID 1224837); note: series mostly up to about 92 µM; nearly all actives have a fitted effect of over 45% in size
How it was run: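 Read-out: CellTiter-Fluor fluorescence after 23 hr at 37 C/5% CO2. Cells: HepG2 double-stable for hCAR and CYP2B6-2.2kb. Compounds tested at 15 concentrations in the presence of CITCO, final concentration 50 nM.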

[6] = target: Nuclear receptor subfamily 1 group I member 3 (Homo sapiens) (UniProt Q14994); test: qHTS assay to identify small molecule antagonists of the constitutive androstane receptor (CAR) signaling pathway (AID 1224838);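 note: HepG2 cells stably expressing hCAR with CYP2B6 luciferase reporter stimulated by CITCO; nearly all actives have a fitted effect of over 40% in size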
Sequence of Nuclear receptor subfamily 1 group I member 3 (Homo sapiens) (Q14994 whole entry, looked up): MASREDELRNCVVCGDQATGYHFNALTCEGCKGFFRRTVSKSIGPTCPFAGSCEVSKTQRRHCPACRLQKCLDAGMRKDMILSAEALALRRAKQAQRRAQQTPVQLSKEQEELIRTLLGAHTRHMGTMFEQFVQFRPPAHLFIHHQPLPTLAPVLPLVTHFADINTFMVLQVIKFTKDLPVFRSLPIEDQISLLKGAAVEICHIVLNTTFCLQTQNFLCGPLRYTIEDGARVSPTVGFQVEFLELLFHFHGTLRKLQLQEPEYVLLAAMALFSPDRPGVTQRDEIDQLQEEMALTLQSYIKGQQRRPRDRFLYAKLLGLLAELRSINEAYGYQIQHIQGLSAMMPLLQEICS
How it was run: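 Read-out: ONE-Glo luciferase luminescence after 30 min at room temperature. HepG2-CYP2B6-hCAR double-stable cells, compounds in 15-point titration plus 50 nM CITCO final, 24 h at 37 C/5% CO2.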

[7] = target: Nuclear receptor subfamily 1 group I member 3 (Homo sapiens) (UniProt Q14994); test: qHTS assay to identify small molecule agonists of the constitutive androstane receptor (CAR) signaling pathway (AID 1224839); note: nearly all actives have a fitted effect of over 15% in size; note: potency is the fitted concentration of half-maximal effect
How it was run: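 A 15-concentration quantitative screen uses HepG2 cells co-transfected stably with human CAR and CYP2B6-2.2kb reporter. Treatment lasts 24 h with 0.75 uM PK11195 final present; ONE-Glo luminescence is the signal.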

[8] = qHTS assay to identify small molecule antagonists of the estrogen related receptor signaling pathway with the pleiotropic PPARgamma coactivator (PGC) from Tox21 10K library - cell viability counter screen (AID 1224840; active = well fitted cell-killing curve with a large enough effect in the repeat runs, not every such curve was filed as active; note: nearly all actives have a fitted effect of over 40% in size)
How it was run: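 Fluorescence read-out of CellTiter-Fluor viability reagent, added after cells had been exposed to compound in DMSO for 17.5 h at 37 C; 30 min development at 37 C/5% CO2. Cells: PGC/ERR line, 2,000/well.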

[9] = target: Thyrotropin receptor (Homo sapiens) (UniProt P16473); test: qHTS assay to identify small molecule agonists of the thyroid stimulating hormone receptor (TSHR) signaling pathway (AID 1224843; calls by dose curve; note: nearly all actives have a fitted effect of over 45% in size)
Sequence of Thyrotropin receptor (Homo sapiens) (P16473 whole entry, looked up): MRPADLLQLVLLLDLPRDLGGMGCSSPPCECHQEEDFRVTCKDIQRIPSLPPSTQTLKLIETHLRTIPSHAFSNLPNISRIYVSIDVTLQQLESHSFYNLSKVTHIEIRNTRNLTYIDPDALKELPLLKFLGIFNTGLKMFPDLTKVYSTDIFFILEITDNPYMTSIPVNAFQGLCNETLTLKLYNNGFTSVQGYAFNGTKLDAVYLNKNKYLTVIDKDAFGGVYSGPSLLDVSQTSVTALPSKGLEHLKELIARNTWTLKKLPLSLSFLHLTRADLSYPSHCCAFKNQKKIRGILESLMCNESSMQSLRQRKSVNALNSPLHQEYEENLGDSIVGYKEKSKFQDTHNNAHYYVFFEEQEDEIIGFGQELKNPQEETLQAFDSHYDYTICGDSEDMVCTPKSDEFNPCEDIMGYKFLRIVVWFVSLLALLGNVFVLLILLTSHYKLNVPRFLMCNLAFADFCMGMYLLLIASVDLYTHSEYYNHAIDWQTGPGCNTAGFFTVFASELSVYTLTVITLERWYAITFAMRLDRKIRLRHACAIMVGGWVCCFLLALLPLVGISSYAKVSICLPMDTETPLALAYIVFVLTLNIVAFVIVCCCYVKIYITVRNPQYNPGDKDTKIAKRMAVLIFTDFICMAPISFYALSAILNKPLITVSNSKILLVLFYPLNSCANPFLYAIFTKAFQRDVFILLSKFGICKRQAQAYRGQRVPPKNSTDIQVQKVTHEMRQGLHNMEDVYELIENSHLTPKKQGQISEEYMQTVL
How it was run: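 Agonist-mode screen: TSHR HEK293 cells received test chemicals for half an hour at room temperature, then HTRF cAMP detection reagents for one hour prior to fluorescence measurement. Each chemical ran as a 15-concentration series, triplicated.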

[10] = qHTS assay to identify small molecule agonists of the constitutive androstane receptor (CAR) signaling pathway - cell viability counter screen (AID 1224836); note: series mostly up to about 92 µM; nearly all actives have a fitted effect of over 45% in size
How it was run: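 Counter screen multiplexed with the CAR reporter readout: HepG2 cells co-transfected with hCAR and the CYP2B6-2.2kb construct receive a 15-concentration compound series and 0.75 uM PK11195 (final), then CellTiter-Fluor fluorescence is read after 23 h.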

[11] = qHTS assay to identify small molecule antagonists of the estrogen related receptor signaling pathway with the pleiotropic PPARgamma coactivator (PGC) from Tox21 10K library (AID 1224841; call rule not given here; note: actives are mostly falling curves and most rising ones were filed inactive; nearly all actives have a fitted effect of over 50% in size; note: potency is the fitted concentration of half-maximal effect)
How it was run: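 Luminescence read-out (One-Glo luciferase reagent, 30 min at room temperature) from PGC/ERR cells exposed to DMSO-dissolved test compounds for 18 h at 37 C; cells, 2,000 per well, had been preincubated 6 h before compound transfer.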

[12] = qHTS assay to identify small molecule agonists of the estrogen related receptor signaling pathway with the pleiotropic PPARgamma coactivator (PGC) from Tox21 10K library (AID 1224842); note: nearly all actives have a fitted effect of over 15% in size
How it was run: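 PGC/ERR reporter cell line, 2,000 cells per well, incubated 6 h at 37 C before 23 nL compound in DMSO was added. After 18 h at 37 C, One-Glo luminescence read following 30 min at room temperature.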

[13] = qHTS assay to identify small molecule antagonists of the retinoic acid receptor (RAR) signaling pathway (AID 1159552; note: nearly all actives have a fitted effect of over 50% in size)
How it was run: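 Quantitative HTS in C3RL4 RARE-luciferase reporter cells. Compounds were added with 1 uM (final) retinol; luminescence was read after 6 hr.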

[14] = qHTS assay to identify small molecule agonists of the retinoic acid receptor (RAR) signaling pathway (AID 1159553)
How it was run: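 RARE-luc C3RL4 cells; overnight attachment 37 C/5% CO2; compound (DMSO) 6 hr; luciferase reagent, 30 min RT; luminescence read-out.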

SMILES | Potency [1] | Potency [2] | Potency [3] | Potency [4] | Potency [5] | Potency [6] | Potency [7] | Potency [8] | Potency [9] | Potency [10] | Potency [11] | Potency [12] | Potency [13] | Potency [14]
Oc1ccc(I)cc1 | inactive | inactive | inactive | inactive | inactive | inactive | inactive | inactive | inactive |  |  |  |  | 
Clc1ccc(-c2ccccc2)cc1 | inactive | inactive | inactive |  | inactive | inactive | inactive | inactive | inactive | inactive | inactive | inactive |  | 
CC(=O)c1cc(C(C)(C)C)cc2c1CCC2(C)C | inactive | inactive | inactive | inactive | inactive |  |  | inactive |  | inactive | inactive | inactive |  | 
CC(C)CC(C)N (stereo not drawn) | inactive | inactive | inactive | inactive | inactive |  |  | inactive | inactive |  | inactive | inactive |  | 
C[C@@H](Oc1ccc(Cl)cc1Cl)C(=O)O | inactive | inactive | inactive | inactive | inactive |  |  | inactive | inactive | inactive |  |  |  | 
C=CC(=O)N(C)C | inactive | inactive | inactive | inactive | inactive |  |  | inactive | inactive |  | 27.3 µM (active) | inactive |  | 
Clc1ccc(C(c2ccccc2Cl)C(Cl)(Cl)Cl)cc1 (stereo not drawn) | 49.3 µM (active) and 25.6 µM (active) | inactive |  | inactive | inactive |  | 6.9 µM (active) and 1.6 µM (active) | inactive |  |  | 61.5 µM (active) | inactive |  | 
O=[N+]([O-])c1ccc(Oc2ccc(C(F)(F)F)cc2[N+](=O)[O-])cc1 | inactive | inactive |  | inactive | inactive |  |  | inactive | inactive | inactive | inactive | inactive |  | 
C[As+](C)(C)CC(=O)[O-] | inactive | inactive | inactive | inactive | inactive | inactive | inactive | inactive | inactive |  |  | inactive |  | 
Clc1ccc(-c2ccc(Cl)c(Cl)c2Cl)c(Cl)c1Cl |  | inactive | inactive | inactive | inactive |  |  | inactive | inactive | inactive | inactive | inactive | inactive | inactive
